Hit rate of the full screen: of about 320,000 compounds, about 2,100 (0.66%) were called active. Roughly 53% stayed inconclusive and do not appear here. The call rests on the fitted dose curve; in most records, active means well fitted inhibition curve with a large enough effect in the signal ratio, with a control signal flat (not every such curve was filed as active); inconclusive means small, poorly fitted or top-dose-only effect, or effect the other way, or a change in a side signal; inactive means flat fitted curve, though single readings scatter; the % refers to the signal ratio. The full list was thinned out, with actives kept by preference.
Potency means the concentration at half of the fitted maximal effect.

The test can be described thus: qHTS Assay for Lipid Storage Modulators in Drosophila S3 Cells.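 On cell number change: cells counted by Cell Tracker Red CMTPX staining in the red channel.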 On lipid storage change, negative = inhibition: on the % scale 0 is the no-effect control and ±100 the full control effect. The conditions noted are these: BODIPY lipid droplet fluorescence, 18-24 h, cells fed with added oleic acid; cell number change: measured here: cell count max response; series mostly up to 46.1 µM; lipid storage change, negative = inhibition: at the top concentration. The method, boiled down: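 Drosophila S3 cells loaded with oleic acid (400 uM, as added) and compounds at several concentrations; lipid droplets imaged by 488-nm laser-scanning cytometry, 500–530 nm intensity and object ratio to cell channel. Percent activity normalized to 20 uM Triacsin C.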
For orientation: qHTS replaces the single test concentration by a dilution series.
`COc1ccc(S(=O)(=O)NCC2CCCN(C(=O)CC3CCCC3)C2)cc1` (stereo unspecified): the “lipid storage change, negative = inhibition” value is -12% (inactive) and the cell number change stood at -9.37%.
Taken in the same sequence, the figures for `O=C(NCc1cccc(Cl)c1)c1cccc(C(F)(F)F)c1` were 11.6% (inactive) and -1.35%.
Taken in the same sequence, the figures for `Cc1nn(C)cc1-c1csc(N)n1` were -5.77% (inactive) and 19%.
With `CCc1ccc(-c2cc(C)no2)cc1S(=O)(=O)N1CC(=O)Nc2ccccc21`, the Potency was 4.11 µM (active) and the cell number change was -17.1%.
For the compound `COc1ccc(CN(CC2CCC(C(=O)O)CC2)C(=S)Nc2cc(C)cc(C)c2)cc1` (stereo unspecified), the “lipid storage change, negative = inhibition” value was 6.11% (inactive) and the cell number change amounted to -1.54%.
The matching figures for `Brc1ccccc1OCCCN1CCCCCC1`: -11.1% (inactive) and 5.41%.
With `OCCN(CCO)c1nc(-c2ccccc2)nc2c1oc1ccccc12`, the “lipid storage change, negative = inhibition” value was -0.413% (inactive) and the cell number change was -3.98%.
Taken in the same sequence, the figures for `Clc1ccccc1C1CC(c2ccccc2)=Nc2ccccc2N1` (stereo unspecified) were -0.673% (inactive) and -20.8%.
As for `O=S(=O)(Nc1ccc(Cc2ccncc2)cc1)c1ccc(Cl)cc1`, the compound was classed as inactive and the cell number change came to 4.35%.
Consider `Cc1ccc(C)c(NC(=O)CSc2nc(C)cc(C)c2C#N)c1`, for which the “lipid storage change, negative = inhibition” value is 11.2% (inactive) and the cell number change came out at -1.26%.
In the case of `CC1Cc2ccccc2N1C(=O)CSc1nnc2c(n1)[nH]c1ccccc12` (stereo unspecified), the result was inactive and the cell number change was 3.16%.
`Cc1cccc(/C=C2\Sc3ccc(C(=O)N4CCC(C)CC4)cc3N(C)C2=O)c1`: the call was inactive.
For `O=C(CNc1cccc2ccccc12)N/N=C/c1ccc([N+](=O)[O-])cc1`, the “lipid storage change, negative = inhibition” value was -3.45% (inactive) and the cell number change stood at -4.75%.
For `COc1ccc(CCNC(=O)CSc2c[nH]c3ccccc23)cc1OC`, the “lipid storage change, negative = inhibition” value was -1.63% (inactive) and the cell number change was 5.06%.
On to `CCCCNC(=O)/C(C#N)=C/c1cccnc1`, for which the Potency is 20.6 µM (active).
As for `CCOC(=O)c1c(-n2cccc2)sc2c1CCCC2=O`, the call was inactive and the cell number change was -2.93%.
For the compound `COc1ccc(N(C)S(=O)(=O)c2cccc(C(=O)Nc3nc(C)c(C(C)=O)s3)c2)cc1`, the Potency is 1.16 µM (active).
Take `COc1cccc(-n2c(SCC(=O)OC(C)C)nnc2-c2cccnc2)c1`: the compound was called inactive.
Consider `O=C(c1ccccc1)c1cccn1CC(=O)N1CCCCCC1`, for which the call was inactive and the cell number change worked out at 10.2%.
Regarding `CCOC(=O)c1sc(=NC(=O)c2cccc(C)c2)n(C)c1C`, the “lipid storage change, negative = inhibition” value was 3.79% (inactive).
Same read-out and setting: the same measure for `O=c1c2cc(Br)ccc2[nH]c(=S)n1Cc1ccccc1`: 48.1% (inactive).
Turning to `S=c1[nH]nc(-c2cccnc2)n1/N=C/c1ccco1`, the “lipid storage change, negative = inhibition” value is -15.6% (inactive) and the cell number change came out at 1.79%.
As for `CNc1oc(C)nc1S(=O)(=O)c1ccccc1`, the Potency is 32.6 µM (active) and the cell number change was 3.59%.
Regarding `CC(=O)CSc1cc(-c2ccccc2)nc2ncnn12`, the “lipid storage change, negative = inhibition” value is 1.07% (inactive) and the cell number change was -21.4%.
Taken in the same sequence, the figures for `CCn1c(=O)c2cc(C(=O)NCC(OC)OC)sc2c2ccccc21` were -0.615% (inactive) and 25.4%.
Taken in the same sequence, the figures for `CC1(C)CC(=O)C2=C(C1)N=C1SCCC(=O)N1C2c1ccccc1` (stereo unspecified) were 18.4% (inactive) and 9.02%.

Source of the values: PubChem BioAssay AID2685 (National Center for Advancing Translational Sciences (NCATS), 2010).
